Experimental data published in article PMC4552634, “A New Set of Chemical Starting Points with Plasmodium falciparum Transmission-Blocking Potential for Antimalarial Drug Discovery” (PLoS ONE, 2015).
Out of some 13,000 compounds screened, about 3,200 (25%) showed an effect of 50% or more. The list shows a part of the results.

Tested on: P. falciparum stage V gametocytes
Design: BacTiter-Glo ATP luminescence viability of purified stage V gametocytes in 384-well plates, per cent inhibition versus DMSO
Settings: 48 h, 5 µM; inhibitor

| Structure (SMILES) | % Inhibition |
| --- | --- |
| CCN(CC)CCCNc1ncc2c(-c3ccc(NC(=O)Nc4cc(C(F)(F)F)ccc4F)cc3)nn(C)c2n1 [TCMDC-141583] | 96.86% |
| O=C(/C=C/c1ccc(Cl)c(Cl)c1)N1CCC2CC(N3CCC(c4c[nH]c5ccccc45)CC3)CCC2C1 (stereo not drawn) [TCMDC-139677] | -29.29% |
| Cc1ccccc1CNc1nccc(NCCC(=O)Nc2ccccc2)n1 [TCMDC-134913] | 50.88% |
| COc1ccc(CN2CCC(N3CC(c4ccccc4)(c4ccccc4)OCC3=O)C2)c(O)c1 (stereo not drawn) [TCMDC-136339] | -23.12% |
| COC(=O)Nc1ccc(-c2ccc(C(=O)NC3CCN(C[C@H](O)c4ccnc5ccc(OC)cc45)CC3)cc2)c(C)c1 [TCMDC-141170] | -22.09% |
| CC(=O)Nc1ccc(CN2CCC(N(C)c3cc(NC(=O)c4ccc(F)cc4)ccn3)CC2)cc1 [TCMDC-134983] | -11.33% |
| Oc1ccc(CN2CCN(CCOC(c3ccccc3)c3ccccc3)CC2)cc1Cl [TCMDC-135690] | -0.9629% |
| Oc1cc2c(cc1CN1CCN(Cc3cccs3)CC1)CCC2 [TCMDC-125012] | 1.025% |
| COc1cc2c(cc1S(=O)(=O)c1ccc(NC(=O)c3cccc(C(F)(F)F)c3)cc1)CCN(C)CC2 [TCMDC-133791] | -4.764% |
| Cc1noc(C)c1CN1CCCN(c2ccc3c(c2)CCN(Cc2ccc(-c4ncc[nH]4)cc2)CC3)CC1 [TCMDC-136548] | -0.683% |
| Cc1noc(C)c1-c1cccc(CNCc2ccc(-c3cccc(-c4nc5cccc(C)c5[nH]4)c3)cc2)c1.O=C(O)C(F)(F)F [TCMDC-133052] | -22.75% |
| Cc1ccc(Nc2nccc(NCC(O)c3ccc(C(F)(F)F)cc3)n2)cc1 (stereo not drawn) [TCMDC-136593] | 10.35% |
| CC1(C(=O)Nc2ccc([N+](=O)[O-])cc2O)CC2c3ccccc3C1c1ccccc12 (centres unmarked) [TCMDC-124076] | -1.633% |
| Cc1ccccc1C1CCN(C2CCC(NC(=O)c3ccc(-c4cccs4)s3)CC2)CC1 (centres unmarked) [TCMDC-134105] | -3.744% |
| O=C(Nc1cccc(C(F)(F)F)c1)Nc1cc(F)c(F)cc1Cl [TCMDC-123779] | 32.47% |
| COc1ccc(NC(=O)[C@H](CC(C)C)Nc2cc(C)nc(NCc3ccccc3C)n2)cc1 [TCMDC-134909] | -97.01% |
| CC1=C(C(=O)Nc2cc3cn[nH]c3cc2F)C(c2ccc(Cl)c(NS(C)(=O)=O)c2)CC(=O)N1 (centres unmarked) [TCMDC-136204] | 27.6% |
| CC(C)CNC(=O)c1cncc(-c2ccc(CNCCCc3ccccc3)cc2)c1 [TCMDC-134247] | -10.62% |
| CCCC(=O)NC(c1ccc(C)cc1)c1ccc2cccnc2c1O (stereo not drawn) [TCMDC-123605] | 92.74% |
| O=C(Nc1cccc(-c2nn3ccccc3c2-c2ccnc(Nc3ccc(Cc4ccncc4)cc3)n2)c1)c1c(F)cccc1F [TCMDC-135845] | -48.11% |
| N=C(N)NN=CC(=O)Nc1ccc(Cl)cc1 [TCMDC-137472] | 9.695% |
| Oc1ccc(Nc2nc(NCc3ccco3)c3ccccc3n2)cc1 [TCMDC-124015] | -74.78% |

| Structure (SMILES) | % Inhibition |
| --- | --- |
| CC(C)(C)c1ccc2nccc(Nc3cccc(O)c3)c2c1 [TCMDC-138884] | 71.55% |
| Cc1nc2nc(N)nc(N)c2c(C)c1Cc1ccccc1I [TCMDC-137243] | -2.242% |
| FC(F)(F)COc1ccc(CNCCCCCCNCc2ccc(OCC(F)(F)F)c3ccccc23)c2ccccc12 [TCMDC-137853] | 131% |
| CCOc1cc(C)ccc1C1CCN(CCCCNC(=O)c2cnc(-c3ccc(C(F)(F)F)cc3)[nH]2)CC1 [TCMDC-138581] | 5.476% |
| Cc1cccc(NC(=S)NC2CCN(CCCCCNC(=O)/C=C/c3ccc(Cl)c(Cl)c3)CC2)c1 [TCMDC-139390] | -46.46% |
| CC(C)N(Cc1cnc(N)c(C#N)n1)c1ccc(Cl)c(Cl)c1 [TCMDC-137676] | 6.722% |
| CC1(C)N=C(N)N=C(N)N1OCc1cccs1 [TCMDC-131654] | 20.54% |
| CCn1cnc2c(N3CCCS3(=O)=O)cc(C(=O)N[C@@H](Cc3ccccc3)[C@H](O)CNC(C)(C)c3cccc(C(F)(F)F)c3)cc21 [TCMDC-135450] | 36.58% |
| C=CCc1c(C(=O)NCC23CC4CC(CC(C4)C2)C3)[nH]c2ccccc2c1=O [TCMDC-136371] | -9.366% |
| OC(CNCCCCCCNCC(O)c1ccc(Cl)c(Cl)c1)c1ccc(Cl)c(Cl)c1 (stereo not drawn) [TCMDC-141987] | 99.2% |
| CC(C)(C)c1ccc2nc(-c3ccc(/C=C/C(=O)NCc4ccc(Cl)c(Cl)c4)cc3)[nH]c2c1 [TCMDC-140457] | 61.32% |
| COCCN1CCC(C(=O)NCC(C)(C)c2nc(-c3ccc(Br)c(O)c3)c(-c3ccncc3)[nH]2)CC1 [TCMDC-140792] | 8.912% |
| Cl.Oc1ccc(Nc2nc(NCC3CCCO3)c3ccccc3n2)cc1 (centres unmarked) [TCMDC-123730] | 79.07% |
| NC(N)=Nc1nc(CCCCCCCCc2csc(N=C(N)N)n2)cs1 [TCMDC-137552] | 85.12% |
| COc1ccc2nccc(N(C)CC3(O)CCN(CCc4ccc5c(c4)OCCO5)CC3)c2n1 [TCMDC-141473] | 35.78% |
| CC[C@H](C)CNC(=O)c1cncc(-c2ccc(CNC3Cc4ccccc4C3)cc2)c1 [TCMDC-134240] | -0.9583% |
| COc1ccc(NC(=O)[C@H](Cc2ccccc2)Nc2nc(NCCN3CCCC3)ncc2C)cc1 [TCMDC-134860] | 27.32% |
| CC(C)CNCc1cccc(-c2cccc(CN(CCCN3CCN(C)CC3)C(=O)CCC3CCCC3)c2)c1 [TCMDC-140554] | 109.3% |
| Nc1ccnc(N2CCC(CCOc3ccnc4cc(Cl)ccc34)CC2)c1 [TCMDC-141365] | -42.39% |
| c1ccc2[nH]c(-c3ccc(-c4ccc(CN5CCN(c6ccncc6)CC5)cc4)s3)nc2c1 [TCMDC-136770] | -27.84% |
| Nc1ncc(-c2ccc(Br)cc2)c(N)n1 [TCMDC-125524] | -3.505% |
| CC(=O)Nc1ccc2[nH]cc(C3CCN(CCC4CCN(C(=O)/C=C/c5ccc(Cl)c(Cl)c5)CC4)CC3)c2c1 [TCMDC-139854] | 30.15% |
